Records with an inconclusive call do not appear. Entries that show only a call come without a potency. More than one record can exist for a structure, and the calls need not agree. Active and inactive are the calls of the source. Unless noted, calls follow the shape of the dose curve; as a rule, active = well fitted curve in the direction sought with a large enough effect; inconclusive = small, poorly fitted or top-dose-only effect, or another doubt; inactive = no such curve, though single readings can be large; an effect the other way counts as inactive or inconclusive. Bounds are passed on as bounds.

The results in this text go back to PubChem BioAssay (NCATS).

For test [1], the target named is Cytochrome P450 1A2 (Homo sapiens) (UniProt P05177). Briefly: p450-cyp1a2 (AID 410; calls by dose curve; also: potency is read from the fitted curve at half-maximal effect). A digest of the protocol: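 Luminescent readout of luciferin formed from Luciferin-ME by human CYP1A2; data normalized against complete inhibition by 57 uM furafylline. Enzyme 20nM, substrate 100uM at Km, 100mM KPO4 buffer, 60 min reaction at room temperature.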
Test [2] addresses Glucocorticoid receptor (Homo sapiens) (UniProt P04150). Briefly: GR-GFP Redistribution (AID 450;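 active = compounds whose dose series gives a full or clear partial fitted curve of increased nuclear translocation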; also: potency is read from the fitted curve at half-maximal effect). The following applies: U2OS GR-GFP nuclear translocation, laser cytometry, 2 h.
The target is the same in test [3]. Briefly: GR-EFC Redistribution (AID 451; calls by dose curve; also: potency is read from the fitted curve at half-maximal effect). The conditions noted are these: CHO-K1 GR-EFC translocation, beta-gal luminescence, 2 h. A digest of the protocol:
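CHO-K1 cells stably expressing nuclear-localized β-gal enzyme acceptor and GR fused C-terminally to the enzyme donor fragment; ligand-driven nuclear translocation restores β-gal by complementation. Compounds titrated up to 46 uM final, 2 h at 37 °C; luminescence read.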

In test [4] the target is Cytochrome P450 2D6 (Homo sapiens) (UniProt P10635). In words: qHTS Assay for Inhibitors and Substrates of Cytochrome P450 2D6 (AID 891). Also: potency is read from the fitted curve at half-maximal effect; nearly all actives have a fitted effect of over 60% in size. In outline:
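Human CYP2D6 (5 nM) with 30 uM Luciferin-ME EGE (at Km) in 100 mM KPO4, compound preincubated 10 min, then NADPH regeneration system for 60 min at room temperature. Luciferin read by luminescence; normalized to 1.43 uM quinidine.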
On the technique in general: qHTS replaces the single test concentration by a dilution series.

Test [5] concerns the target DNA dC->dU-editing enzyme APOBEC-3G (Homo sapiens) (UniProt Q9HC16). Briefly: qHTS for inhibitors of Vif-A3G interactions: Validation (AID 588379). In outline: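 HeLa cells stably expressing Vif and A3G-eYFP, 700 cells/well, incubated overnight at 37 deg C, then exposed to compound overnight at 37 deg C. Inhibition of Vif-mediated degradation read as increased yellow fluorescence (Ex 488/Em 500-530) by laser-scanning cytometry.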

The target of test [6] is Rap guanine nucleotide exchange factor 3 (Homo sapiens) (UniProt O95398). In words: Confirmatory qHTS for antagonist of cAMP-regulated guanine nucleotide exchange factor 3 (EPAC1) (AID 1645880). Also: nearly all actives have a fitted effect of over 55% in size. A digest of the protocol: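 Nucleotide exchange uses 100 nM EPAC1, 250 nM RAP1B-BODIPY-GDP and 50 uM GDP, with compounds in a concentration-titration series. After 5 min at room temperature, fluorescence (480 nm ex/540 nm em) is read every 5 min for 30 min. Data are normalized to control ATA and DMSO.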
Sequence of Rap guanine nucleotide exchange factor 3 (Homo sapiens) (O95398 whole entry, looked up): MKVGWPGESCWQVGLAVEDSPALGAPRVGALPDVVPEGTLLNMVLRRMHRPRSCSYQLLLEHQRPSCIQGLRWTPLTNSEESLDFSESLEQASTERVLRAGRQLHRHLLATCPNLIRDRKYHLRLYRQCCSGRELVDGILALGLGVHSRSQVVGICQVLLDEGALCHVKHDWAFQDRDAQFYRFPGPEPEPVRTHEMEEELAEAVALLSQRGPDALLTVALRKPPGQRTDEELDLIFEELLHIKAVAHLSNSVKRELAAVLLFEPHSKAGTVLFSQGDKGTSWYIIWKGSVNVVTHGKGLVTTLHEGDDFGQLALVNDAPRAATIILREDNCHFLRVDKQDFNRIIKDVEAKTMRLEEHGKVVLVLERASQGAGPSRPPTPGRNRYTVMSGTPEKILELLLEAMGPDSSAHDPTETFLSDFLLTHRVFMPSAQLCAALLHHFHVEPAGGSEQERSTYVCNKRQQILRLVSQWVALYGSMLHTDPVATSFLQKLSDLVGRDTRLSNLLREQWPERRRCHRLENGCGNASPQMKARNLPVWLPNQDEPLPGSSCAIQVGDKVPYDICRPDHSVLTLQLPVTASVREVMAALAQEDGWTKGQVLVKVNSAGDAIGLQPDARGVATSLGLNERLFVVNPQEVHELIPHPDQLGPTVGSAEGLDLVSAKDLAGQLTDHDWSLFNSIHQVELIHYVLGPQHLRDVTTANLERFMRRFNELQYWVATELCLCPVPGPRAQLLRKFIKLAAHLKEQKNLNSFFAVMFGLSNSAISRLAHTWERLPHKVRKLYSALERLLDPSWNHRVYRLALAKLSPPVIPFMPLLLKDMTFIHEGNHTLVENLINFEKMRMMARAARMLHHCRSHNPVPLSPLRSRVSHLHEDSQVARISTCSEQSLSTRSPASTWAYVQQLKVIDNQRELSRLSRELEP

Test [7] shares this target. In words: Confirmatory qHTS for agonist of cAMP-regulated guanine nucleotide exchange factor 3 (EPAC1) (AID 1645881).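 Also: EPAC1 catalysed release of BODIPY-GDP from Rap1B seen as fluorescence loss; nearly all actives have a fitted effect of over 75% in size.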
In test [8] the target is Rap guanine nucleotide exchange factor 4 (Homo sapiens) (UniProt Q8WZA2). Briefly: Confirmatory qHTS for antagonist of cAMP-regulated guanine nucleotide exchange factor 4 (EPAC2) (AID 1645885). Also: nearly all actives have a fitted effect of over 25% in size.
Sequence of Rap guanine nucleotide exchange factor 4 (Homo sapiens) (Q8WZA2 whole entry, looked up): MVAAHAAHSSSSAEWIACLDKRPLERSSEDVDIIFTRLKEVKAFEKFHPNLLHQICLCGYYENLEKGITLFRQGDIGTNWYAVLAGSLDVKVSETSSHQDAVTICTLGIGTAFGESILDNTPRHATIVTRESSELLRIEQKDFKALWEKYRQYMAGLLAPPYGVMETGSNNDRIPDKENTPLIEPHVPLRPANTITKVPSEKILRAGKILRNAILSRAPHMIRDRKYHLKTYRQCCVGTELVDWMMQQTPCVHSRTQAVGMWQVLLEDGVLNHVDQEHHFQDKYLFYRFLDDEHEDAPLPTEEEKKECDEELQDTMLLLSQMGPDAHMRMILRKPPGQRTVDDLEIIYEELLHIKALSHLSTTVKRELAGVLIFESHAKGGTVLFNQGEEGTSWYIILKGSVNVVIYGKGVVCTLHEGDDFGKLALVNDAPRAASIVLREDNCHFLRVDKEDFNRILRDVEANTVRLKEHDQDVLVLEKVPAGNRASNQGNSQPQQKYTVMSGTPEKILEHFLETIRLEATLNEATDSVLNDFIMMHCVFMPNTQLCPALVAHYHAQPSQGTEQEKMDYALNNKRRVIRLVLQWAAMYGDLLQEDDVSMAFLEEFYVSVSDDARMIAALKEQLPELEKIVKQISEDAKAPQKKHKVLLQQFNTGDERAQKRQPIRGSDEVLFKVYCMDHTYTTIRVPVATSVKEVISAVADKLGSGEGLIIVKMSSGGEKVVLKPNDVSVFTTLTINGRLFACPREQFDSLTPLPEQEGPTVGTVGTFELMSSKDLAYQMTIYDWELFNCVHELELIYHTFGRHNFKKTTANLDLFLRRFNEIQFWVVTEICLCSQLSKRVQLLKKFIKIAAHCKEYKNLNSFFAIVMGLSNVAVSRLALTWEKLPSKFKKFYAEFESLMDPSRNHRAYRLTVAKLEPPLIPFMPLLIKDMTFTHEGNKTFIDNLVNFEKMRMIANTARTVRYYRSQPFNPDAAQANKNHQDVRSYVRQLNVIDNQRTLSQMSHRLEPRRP
A short description of test [9]: qHTS for Inhibitors of Plasmodium falciparum (GB4) proliferation (AID 504315). Also: nearly all actives have a fitted effect of over 50% in size. In outline:
(§1)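 Erythrocytes infected with P. falciparum line (0.3% parasitemia, 2.5% hematocrit final) incubated with compounds 72 h at 37 °C, 5% CO2; SYBR Green lysis buffer added, fluorescence read next day. Normalized to 0.29 uM artemisinin and DMSO.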

Test [10] in a line: qHTS for Inhibitors of Plasmodium falciparum (HB3) proliferation (AID 504318). Also: nearly all actives have a fitted effect of over 60% in size. Also: potency is read from the fitted curve at half-maximal effect. In outline:
as §1

A short description of test [11]: qHTS for Inhibitors of Plasmodium falciparum (CP250) proliferation (AID 504320). A digest of the protocol:
as §1

Test [12] has as its target Nuclear receptor subfamily 1 group I member 3 (Homo sapiens) (UniProt Q14994). Briefly: Primary qHTS for antagonist of constitutive androstane receptor (CAR) against the NCATS DSHEA and TCM libraries (AID 1794836). A digest of the protocol:
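HepG2 cells stably carrying hCAR and a CYP2B6 luciferase reporter (2,500 cells/well) attached for 5 h, then received compounds with 48 uM CITCO for 24 h at 37C. ONE-Glo luminescence read antagonism; CellTiter-Fluor (405/540 nm) gave viability.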

Test [13] can be described thus: Cytotoxicity counterscreen for inhibitors of SARS-CoV-2 cell entry (AID 1645845; calls by dose curve; also: nearly all actives have a fitted effect of over 50% in size). A digest of the protocol: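 Expi293F/hACE2 cells seeded overnight; cpd pin-transferred in DMSO, 1 h preincubation, + media, 48 h 37 C 5% CO2; ATPLite 1step luminescence; normalized to cells and no cells.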
On the technique in general: A counterscreen serves to expose hits that act by an unwanted route or on another target.

The nature of test [14]: Primary qHTS to identify inhibitors of SARS-CoV-2 cell entry (AID 1645846; calls by dose curve; also: nearly all actives have a fitted effect of over 45% in size). The following applies: activity change, negative = inhibition: at 57.1 µM (top of the series) unless noted. In outline: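 Using luciferase-reporting pseudoviruses carrying Wuhan-Hu-1 spike, the screen tracks entry into stably ACE2-expressing cells over 48 hr. Activity is expressed relative to spike particles versus particles lacking any fusion protein.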

Test [15] in a line: AP1 Signaling Pathway (AID 357; active = well fitted curve in either direction with a large enough effect, not every such curve was filed as active;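 also: ME-180 reporter cells stimulated with EGF at its EC50 level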). A digest of the protocol:
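Cells are seeded overnight, exposed to compound titrations and an EC50 level of EGF for 5 hours at 37 °C, then loaded with CCF4 dye for 2.5 hours. Beta-lactamase activity under the AP-1 element is read as a blue/green ratio.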

The nature of test [16]: NFAT Signaling Pathway (AID 444; active = well fitted curve in either direction with a large enough effect, not every such curve was filed as active;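 also: carbachol stimulus at about its EC50 of 1 µM final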). The following applies: Jurkat NFAT-bla M1, carbachol, beta-lactamase ratio, 5 h; at 17.2 µM (top of the series). In outline: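 Jurkat cells carrying an NFAT-driven β-lactamase reporter and co-transfected muscarinic M1 receptor were treated with compound plus carbachol (1 uM final, an EC50 level) for 5 h at 37 °C. CCF4 loading followed for 1 h at RT; 460/530 nm ratio gave %activity.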

A short description of test [17]: Stat Signaling Pathway (AID 446; active = well fitted curve in either direction with a large enough effect, not every such curve was filed as active;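 also: ME-180 cervical cancer cells given 40 pM IL-6 alongside compound; SIE-controlled beta-lactamase reporter measured as 460/530 nm FRET emission ratio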). A digest of the protocol: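 Reporter line: ME-180 cervical carcinoma, SIE-beta-lactamase. Treatment: compound with 40 pM IL-6, 5 hrs, 37 C, in low-serum OPTI-MEM with 10 mM HEPES pH 7.3. Detection: 460/530 nm fluorescence.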
Test [18] deals with Mitogen-activated protein kinase 10 (Mus musculus) (UniProt Q61831). Briefly: JNK3 AlphaScreen Assay (AID 530; active = well fitted curve in either direction with a large enough effect, not every such curve was filed as active;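 also: kinase came from lysate of stimulated human HepG2 cells; signal reports phosphorylation of biotinylated GST-cJun 1-79 at Ser73 with 10 µM ATP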). A digest of the protocol: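 Inhibitors reduce antibody binding to phosphorylated biotin-cJun, lowering AlphaScreen luminescence. Lysates from HepG2 cells pre-activated by IL-1beta plus TNF-alpha supplied JNK3; compounds were titrated.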
The target of test [19] is 3',5'-cyclic-AMP phosphodiesterase 4B (Homo sapiens) (UniProt Q07343). In words: qHTS Assay for Inhibitors of PDE-IV (AID 607; active = well fitted activation curve with a large enough effect in the main read-out, with a control signal flat, not every such curve was filed as active). In outline:
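Cell-based read-out of cAMP via a modified cyclic nucleotide-gated channel and membrane potential dye (535/590 nm) in HEK293 cells expressing PDE4 endogenously. Compounds tested up to 22.9 uM final; 100 uM RO 20-1724 reference.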

In test [20] the target is Ubiquitin carboxyl-terminal hydrolase 1 (Homo sapiens) (UniProt O94782). Briefly: Inhibitors of USP1/UAF1: Pilot qHTS (AID 504865).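 Also: rhodamine fluorescence freed from ubiquitin-rhodamine substrate followed over time; top concentration of the series differs between compounds; nearly all actives have a fitted effect of over 35% in size.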 A digest of the protocol: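 Enzyme-free wells gave the negative control, while test wells held 1nM USP1/UAF1 preincubated with compound for 15 min at room temperature. Ub-Rho at 150nM final started the reaction, and fluorescence at 480/540 nm was recorded kinetically.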
Sequence of Ubiquitin carboxyl-terminal hydrolase 1 (Homo sapiens) (O94782 whole entry, looked up): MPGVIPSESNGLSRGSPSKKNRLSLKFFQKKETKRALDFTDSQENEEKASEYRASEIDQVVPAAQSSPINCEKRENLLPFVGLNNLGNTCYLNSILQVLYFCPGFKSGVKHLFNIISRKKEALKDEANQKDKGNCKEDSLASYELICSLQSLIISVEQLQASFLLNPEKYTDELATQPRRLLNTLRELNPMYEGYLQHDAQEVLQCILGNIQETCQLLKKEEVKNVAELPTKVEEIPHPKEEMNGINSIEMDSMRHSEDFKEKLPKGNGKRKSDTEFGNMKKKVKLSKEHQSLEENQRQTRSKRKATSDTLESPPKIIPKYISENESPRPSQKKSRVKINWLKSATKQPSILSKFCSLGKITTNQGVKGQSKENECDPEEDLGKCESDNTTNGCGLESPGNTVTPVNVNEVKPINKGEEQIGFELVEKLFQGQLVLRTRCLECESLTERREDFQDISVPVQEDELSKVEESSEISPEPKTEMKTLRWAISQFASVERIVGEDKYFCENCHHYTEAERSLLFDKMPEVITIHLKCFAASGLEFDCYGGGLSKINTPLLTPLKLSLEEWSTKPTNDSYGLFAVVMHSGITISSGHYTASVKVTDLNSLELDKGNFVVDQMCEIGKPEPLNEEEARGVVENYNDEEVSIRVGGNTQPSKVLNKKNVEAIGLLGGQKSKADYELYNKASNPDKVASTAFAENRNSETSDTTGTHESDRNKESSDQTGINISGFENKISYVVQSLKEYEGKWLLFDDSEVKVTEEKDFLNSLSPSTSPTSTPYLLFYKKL

A short description of test [21]: qHTS Assay for Lipid Storage Modulators (AID 1519; calls by dose curve). The conditions noted are these: Drosophila S3 cells, BODIPY lipid droplet/cell ratio, laser cytometry, cells loaded with oleic acid. In outline: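 Cells seeded at 5,000 per well were treated with compounds over a concentration series and loaded with oleic acid (400 uM, as added). Lipid droplet fluorescence (488 nm excitation, 500-530 nm channel) was read by laser-scanning cytometry and normalized to 20 uM Triacsin C.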

Sequence of DNA dC->dU-editing enzyme APOBEC-3G (Homo sapiens) (Q9HC16 whole entry, looked up): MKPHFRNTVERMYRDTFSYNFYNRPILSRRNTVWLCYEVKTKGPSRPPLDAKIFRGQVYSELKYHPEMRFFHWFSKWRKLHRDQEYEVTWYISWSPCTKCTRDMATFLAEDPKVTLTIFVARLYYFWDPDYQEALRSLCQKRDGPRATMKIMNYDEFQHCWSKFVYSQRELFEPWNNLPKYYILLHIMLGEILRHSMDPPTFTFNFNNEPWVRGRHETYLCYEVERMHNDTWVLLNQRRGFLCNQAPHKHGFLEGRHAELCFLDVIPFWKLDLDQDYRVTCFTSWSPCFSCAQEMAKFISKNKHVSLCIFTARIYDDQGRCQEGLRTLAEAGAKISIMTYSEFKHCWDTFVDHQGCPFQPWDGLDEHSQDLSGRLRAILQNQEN
Sequence of Glucocorticoid receptor (Homo sapiens) (P04150 whole entry, looked up): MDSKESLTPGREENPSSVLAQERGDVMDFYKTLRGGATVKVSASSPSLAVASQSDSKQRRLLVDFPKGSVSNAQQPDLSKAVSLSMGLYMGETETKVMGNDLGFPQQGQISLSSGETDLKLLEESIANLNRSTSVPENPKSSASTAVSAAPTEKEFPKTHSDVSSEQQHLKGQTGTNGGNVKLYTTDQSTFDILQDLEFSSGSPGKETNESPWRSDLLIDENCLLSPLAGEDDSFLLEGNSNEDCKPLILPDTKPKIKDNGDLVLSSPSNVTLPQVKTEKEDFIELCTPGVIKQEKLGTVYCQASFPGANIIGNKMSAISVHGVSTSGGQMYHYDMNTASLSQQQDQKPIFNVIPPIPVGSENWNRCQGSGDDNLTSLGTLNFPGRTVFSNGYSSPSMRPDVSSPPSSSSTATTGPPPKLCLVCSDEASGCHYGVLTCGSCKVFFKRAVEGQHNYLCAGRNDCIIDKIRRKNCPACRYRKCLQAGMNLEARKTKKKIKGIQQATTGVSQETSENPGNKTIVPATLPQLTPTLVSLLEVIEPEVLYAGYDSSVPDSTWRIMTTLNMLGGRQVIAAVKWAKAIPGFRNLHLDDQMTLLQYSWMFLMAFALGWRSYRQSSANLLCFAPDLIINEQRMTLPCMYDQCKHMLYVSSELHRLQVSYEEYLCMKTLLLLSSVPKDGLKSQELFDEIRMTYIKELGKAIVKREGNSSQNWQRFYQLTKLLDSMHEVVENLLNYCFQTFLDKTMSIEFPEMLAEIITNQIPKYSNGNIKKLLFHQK
Sequence of 3',5'-cyclic-AMP phosphodiesterase 4B (Homo sapiens) (Q07343 whole entry, looked up): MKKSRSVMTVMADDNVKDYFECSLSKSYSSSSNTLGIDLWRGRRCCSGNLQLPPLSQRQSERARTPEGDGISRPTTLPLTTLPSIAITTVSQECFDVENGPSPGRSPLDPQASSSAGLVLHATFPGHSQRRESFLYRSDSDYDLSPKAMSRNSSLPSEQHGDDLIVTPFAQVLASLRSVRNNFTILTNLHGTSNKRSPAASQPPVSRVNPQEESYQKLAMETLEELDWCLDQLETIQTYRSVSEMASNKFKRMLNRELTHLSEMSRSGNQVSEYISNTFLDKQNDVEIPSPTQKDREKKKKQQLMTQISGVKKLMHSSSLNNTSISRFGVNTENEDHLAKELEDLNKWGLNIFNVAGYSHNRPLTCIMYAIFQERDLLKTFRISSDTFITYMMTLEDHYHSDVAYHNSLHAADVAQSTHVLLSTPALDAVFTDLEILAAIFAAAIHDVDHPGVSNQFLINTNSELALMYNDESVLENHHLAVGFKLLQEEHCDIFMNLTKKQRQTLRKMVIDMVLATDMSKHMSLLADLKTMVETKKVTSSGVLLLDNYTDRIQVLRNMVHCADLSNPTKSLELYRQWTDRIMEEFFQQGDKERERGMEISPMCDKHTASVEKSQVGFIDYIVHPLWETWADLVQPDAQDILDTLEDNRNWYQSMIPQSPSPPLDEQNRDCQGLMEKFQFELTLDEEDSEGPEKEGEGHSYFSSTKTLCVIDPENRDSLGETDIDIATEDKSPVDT
Sequence of Nuclear receptor subfamily 1 group I member 3 (Homo sapiens) (Q14994 whole entry, looked up): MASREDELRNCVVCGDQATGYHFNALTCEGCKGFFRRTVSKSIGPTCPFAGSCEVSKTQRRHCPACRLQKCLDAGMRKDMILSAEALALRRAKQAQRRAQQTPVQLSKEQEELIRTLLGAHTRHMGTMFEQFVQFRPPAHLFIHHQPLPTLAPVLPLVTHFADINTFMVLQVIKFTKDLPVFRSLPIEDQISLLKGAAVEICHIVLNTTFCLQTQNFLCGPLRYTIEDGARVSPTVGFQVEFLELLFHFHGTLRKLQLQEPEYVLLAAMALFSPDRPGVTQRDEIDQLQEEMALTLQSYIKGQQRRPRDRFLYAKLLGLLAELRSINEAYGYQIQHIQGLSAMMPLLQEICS

As for `C(=C/c1ccccc1)/CN1CCN(CCOC(c2ccccc2)c2ccccc2)CC1`, the Potency in [1] is 20 µM (active); in test [2], > 46 µM (inactive); in [3] it was > 46 µM (inactive); in test [4] it was 5.01 µM (active). Further, the Potency result in [5], in test [6] and in [8] was “inactive” each time. Moreover, the result in test [7] was inactive.

With `COC(=O)C1(C)C2CC(C)C(c3ccccc32)N1C(=O)C(F)(F)F` (stereo unspecified), the compound was called inactive in [9] and in [11]. In addition, in test [10], the Potency entry was “inactive”.

Turning to `COC(=O)C1=C2CCO[C@@H]2[C@H]2[C@@H](C)[C@H](OC)c3ccccc3[C@H]12`, the outcome in [9] and in test [11] was inactive. Also, the Potency result in [10] was “inactive”.

`CCOC(=O)[C@]12C[C@@H]3OCCN(C(=O)N[C@@H]1c1ccccc1)[C@@H]32`: the compound was classed as inactive in [9] and in test [11]. Moreover, the Potency entry in [10] was “inactive”.

Take `CC(C)=CCC(O)/C(C)=C/CO[C@@H]1O[C@H](CO)[C@@H](O)[C@H](O)[C@H]1O` (stereo partly specified): the Potency result in [12] is “inactive”.

As for `C=C1C[C@@]2(O)O[C@@]3(C[C@H]2C(C)C)[C@@H](C)CC[C@@H]13`, the Potency result in [13] and in test [14] was “inactive” each time.

As to `CCC[C@]12CCN3C(=O)N[C@@H](c4ccccc4)[C@](C(=O)OCC)(C1)[C@H]32`, the compound was called inactive in test [9] and in test [11]. Moreover, the Potency entry in test [10] was “inactive”.

Consider `COC(=O)[C@@H]1[C@@H](c2ccccc2)[C@H]2C(=O)c3c(OC)cc(OC)cc3O[C@@]12c1ccc(OC)cc1`, for which the outcome in test [9] and in [11] was inactive. In test [10], the Potency entry is “inactive”.

As to `COC(=O)C1C2CC(C)C(c3ccccc32)N1C(=O)C(F)(F)F` (stereo unspecified), the compound was classed as inactive in [9] and in test [11]. In addition, in test [10], the Potency result was “inactive”.

As for `COC(=O)[C@@]1(C=C2c3ccc(F)cc3[C@@H](OC)[C@@H]2C)[C@@H]2c3ccccc3O[C@@H]21`, the outcome in [9] was inactive.

Turning to `CCOC(=O)[C@]12C[C@]3(C)CCN(C(=O)N[C@@H]1c1ccccc1)[C@@H]32`, the result in test [9] and in [11] was inactive. The Potency result in test [10] is “inactive”.

On to `C=CCN1CC[C@]23c4c5ccc(O)c4O[C@@H]2C(=O)CC[C@]3(O)[C@H]1C5`, for which the outcome in [15], in test [17] and in test [18] was inactive. Moreover, in test [16], the activity change, negative = inhibition is -9.64% (inactive). For the same compound, the Potency result in [19], in test [20] and in test [5] was “inactive” each time.

Regarding `C=C(C)[C@H]1C2C(=O)O[C@H]1[C@H]1OC(=O)[C@@]34O[C@@H]3C[C@]2(O)[C@@]14C`, in [21] (at 57.5 µM (top of the series)), the activity change, negative = inhibition was 2.82% (inactive). The max response worked out at 7.99% in test [21] (measured here: cell count channel max response) and 11% in [21] (measured here: lipid channel max response). Further, the Potency result in test [20] and in [5] was “inactive” throughout.

As for `COC(=O)[C@@]1(C=C[C@@H](C)[C@H](OC)c2ccccc2Br)[C@@H]2Oc3ccccc3[C@@H]21`, the compound was classed as inactive in test [9] and in test [11]. The Potency entry in test [10] is “inactive”.

With `COC(=O)C1=C[C@H]([C@@H](C)[C@H](OC)c2ccccc2Br)[C@H]2[C@H]1c1ccccc1N2C`, the compound was classed as inactive in test [9] and in test [11]. For the same compound, in [10], the Potency was 1.9 µM (active) and inactive.

Turning to `CC(=O)[C@]12[C@H](c3ccccc3)[C@@H]3CCN(C(=O)N[C@H]1c1ccccc1)[C@@]32C`, the outcome in [9] and in [11] was inactive. Also, in [10], the Potency entry was “inactive”.

For the compound `CCOC(=O)[C@]12C[C@]3(C)CCCN(C(=O)N[C@@H]1c1ccccc1)[C@@H]32`, the outcome in [9] and in test [11] was inactive. The Potency entry in test [10] is “inactive”.

Turning to `COC(=O)[C@@]1(C=C2c3ccc(F)cc3[C@@H](OC)[C@@H]2C)[C@@H]2Oc3ccccc3[C@@H]21`, the result in test [9] and in test [11] was inactive.

Consider `CC(=O)[C@@]12C3[C@@H](CCN3C(=O)N[C@H]1c1ccccc1)[C@H]2c1ccccc1` (stereo partly specified), for which the Potency result in test [10] is “inactive”. The call in [11] was inactive.
